PubChem BioAssay (EPA / NIEHS)
Where “and” joins values, the source holds several entries; their conditions need not be identical. Equal values may be shown once. Records with an inconclusive call do not appear. Some compounds were tested as several samples or in several runs, with calls that do not always agree. Calls of active or inactive are those of the source. How the source made its calls: active means hit-call score of the fitted dose curve at least 0.9, where 1 is the maximum; inconclusive means response in the unintended direction; inactive means score below 0.9.

Experiments:
[1] = biological target: human Ephrin type-A Receptor 1 (EphA1), EPHA1 (gene 2041) (UniProt P21709); assay: NVS_ENZ_hEphA1: NovaScreen (NVS) Enzymatic Assay for human Ephrin type-A Receptor 1 (EphA1) (AID 2283158);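 further: activity is signal loss versus DMSO meaning EphA1 kinase inhibition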
In short: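 Fluorescent substrate conversion, resolved by mobility-shift separation, measured 1 hour post-dosing using recombinant enzyme; signal loss relative to DMSO baseline. Single-concentration duplicates at 25 uM preceded singleton concentration series topping at 50 uM.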

[2] = biological target: human Beta-secretase (BACE), BACE1 (gene 23621) (UniProt P56817); assay: NVS_ENZ_hBACE: NovaScreen (NVS) Enzymatic Assay for human Beta-secretase (BACE) (AID 2283140);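 further: hits are inhibitors that reduce fluorescent substrate signal versus DMSO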
In short: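 Enzyme from SF9 cells was incubated 1 hour with compound and fluorogenic substrate, activity read by fluorescence. Single-concentration duplicates at 25 uM preceded concentration-response follow-up; fitting relative to DMSO baseline.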

[3] = biological target: human Dual Specificity Protein Phosphatase 3 (DUSP3), DUSP3 (gene 1845) (UniProt P51452); assay: NVS_ENZ_hDUSP3: NovaScreen (NVS) Enzymatic Assay for human Dual Specificity Protein Phosphatase 3 (DUSP3) (AID 2283152);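 further: phosphatase activity of recombinant human DUSP3 on a fluorogenic substrate without cells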
In short: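 Cell-free fluorescence-intensity enzyme activity assay with recombinant protein and substrate; loss of signal fitted relative to DMSO baseline. Primary screen in duplicate at 25 uM, actives then run in concentration series; measured 0 h after dosing.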

[4] = biological target: human Esterase Plasma (ES), BCHE (gene 590) (UniProt P06276); assay: NVS_ENZ_hES: NovaScreen (NVS) Enzymatic Assay for human Esterase Plasma (ES) (AID 2283157)
In short: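 Primary single-concentration screen at 25 uM in duplicate, then concentration-response to a 50 uM top dose. Human plasma esterase activity detected colorimetrically after 0.25 h incubation, with DMSO as baseline.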

Caspase-3 (Homo sapiens) = Caspase-3 (Homo sapiens) (UniProt P42574); assay: NVS_ENZ_hCASP3: NovaScreen (NVS) Enzymatic Assay for human Caspase 3 (CASP3) (AID 2283139)
In short: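 Single-concentration screening at 25 uM in duplicate, with concentration-response follow-up to a 50 uM maximum for chemicals passing the threshold. Caspase-3 (human, E. coli-expressed) activity was read as substrate fluorescence after 1 h, with loss of signal relative to DMSO.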

[5] = biological target: human AKT serine/threonine Kinase 1 (AKT1), AKT1 (gene 207) (UniProt P31749); assay: NVS_ENZ_hAKT1: NovaScreen (NVS) Enzymatic Assay for human AKT serine/threonine Kinase 1 (AKT1) (AID 2283138)
In short: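 Screening first at 25 uM (duplicate), with threshold-passing chemicals re-tested in concentration series to a 50 uM maximum. Kinase activity read by fluorescence with mobility-shift separation of substrate and product, 1 h after dosing, DMSO baseline.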

[6] = biological target: human AKT serine/threonine Kinase 2 (AKT2), AKT2 (gene 208) (UniProt P31751); assay: NVS_ENZ_hAKT2: NovaScreen (NVS) Enzymatic Assay for human AKT serine/threonine Kinase 2 (AKT2) (AID 2283141)
In short: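 Cell-free fluorescence/electrophoretic mobility shift readout of recombinant human AKT2 activity, 1 h after chemical dosing. Duplicate primary screen at 25 uM, then singleton concentration-response up to 50 uM; loss of signal versus DMSO baseline.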

CDK2 (gene 1017) = CDK2 (gene 1017) (UniProt P24941); assay: NVS_ENZ_hCDK2: NovaScreen (NVS) Enzymatic Assay for human Cyclin-Cependent Kinase 2 (CDK2) (AID 2283144)
In short: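 Compounds screened in duplicate at 25 uM, then in singleton concentration-response to a maximum of 50 uM, against recombinant CDK2; kinase activity read 1 hr after dosing by fluorescence with mobility-shift separation of substrate and product.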

[7] = biological target: human Casein Kinase 1-delta (CK1D), CSNK1D (gene 1453) (UniProt P48730); assay: NVS_ENZ_hCK1D: NovaScreen (NVS) Enzymatic Assay for human Casein Kinase 1-delta (CK1D) (AID 2283148)
In short: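 Recombinant human CK1-delta, cell-free; fluorescent substrate with electrophoretic mobility-shift separation of product, read 1 h after dosing. Single 25 uM duplicate screen, then concentration-response up to 50 uM; loss of signal vs DMSO.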

[8] = biological target: human Colony Stimulating Factor 1 Receptor (CSF1R), CSF1R (gene 1436) (UniProt P07333); assay: NVS_ENZ_hCSF1R: NovaScreen (NVS) Enzymatic Assay for human Colony Stimulating Factor 1 Receptor (CSF1R) (AID 2283150)
In short: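 Compounds screened in duplicate at 25 uM, then concentration-response (top 50 uM) for those passing threshold such as 30% inhibition; recombinant CSF1R activity measured 1 h post-dosing via fluorescent substrate/product mobility-shift separation, loss of signal versus DMSO.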

[9] = biological target: human FYN Proto-Oncogene, Src family Tyrosine Kinase (Fyn), FYN (gene 2534) (UniProt P06241); assay: NVS_ENZ_hFyn: NovaScreen (NVS) Enzymatic Assay for human FYN Proto-Oncogene, Src family Tyrosine Kinase (Fyn) (AID 2283161)
In short: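 Cell-free kinase activity read by fluorescence after mobility-shift separation of substrate and product, 1 h post-dose. Initial single concentration 25 uM in duplicate, then concentration-response follow-up; DMSO baseline.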

[10] = biological target: human Insulin Receptor (InsR), INSR (gene 3643) (UniProt P06213); assay: NVS_ENZ_hInsR: NovaScreen (NVS) Enzymatic Assay for human Insulin Receptor (InsR) (AID 2283168)
In short: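 Cell-free enzyme assay read 1 h post-dose by fluorescence after substrate/product mobility-shift separation. Duplicate 25 uM primary screen, then singleton concentration-response up to 50 uM for compounds passing threshold; loss of signal vs DMSO.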

[11] = biological target: human Janus Kinase 2 (Jak2), JAK2 (gene 3717) (UniProt O60674); assay: NVS_ENZ_hJak2: NovaScreen (NVS) Enzymatic Assay for human Janus Kinase 2 (Jak2) (AID 2283169)
In short: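 Single-point duplicate screen at 25 uM, with hits run in concentration series to a 50 uM top dose. Substrate-product separation by mobility shift with fluorescence detection, 1 h post-dosing; DMSO baseline.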

[12] = biological target: Mitogen-activated protein kinase 3 (Homo sapiens) (UniProt P27361); assay: NVS_ENZ_hMAPK3: NovaScreen (NVS) Enzymatic Assay for human Mitogen-Activated Protein Kinase 3 (MAPK 3) (AID 2283177)
In short: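 Chemicals were first tested in duplicate at 25 uM, with hits re-run as concentration series (max 50 uM). Recombinant enzyme activity, measured 1 h post-dose in a cell-free format, was read by fluorescence/mobility shift relative to DMSO.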

[13] = biological target: rat CYP3A2, Cyp3a2 (gene 266682) (UniProt P05183); assay: NVS_ADME_rCYP3A2: NovaScreen (NVS) CYP450-related Enzyme Activity (ADME) Assay for rat CYP3A2 (AID 2283128)
In short: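 Fluorescence readout of extracted rat CYP3A2 activity 0.5 h post-dose, acetonitrile as negative control. Single-point testing in duplicate at 10 uM, followed by concentration series to a 20 uM maximum for actives.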

[14] = biological target: Histone deacetylase 3 (Homo sapiens) (UniProt O15379); assay: NVS_ENZ_hHDAC3: NovaScreen (NVS) Enzymatic Assay for human Histone Deacetylase 3 (HDAC3) (AID 2283163)
In short: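 Cell-free enzyme format: loss of fluorescent product after mobility-shift separation, 1 h incubation, recombinant human HDAC3. Single 25 uM duplicate screen first, then concentration series to a 50 uM top for hits; DMSO as baseline.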

[15] = biological target: human Caspase 8 (CASP8), CASP8 (gene 841) (UniProt Q14790); assay: NVS_ENZ_hCASP8: NovaScreen (NVS) Enzymatic Assay for human Caspase 8 (CASP8) (AID 2283146)
In short: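 The primary screen tested compounds in duplicate at a single 25 uM concentration, with actives followed up in concentration series. Activity of recombinant (E. coli) protease was measured by fluorescence 1 h post-dose, as signal loss against DMSO.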

[16] = biological target: human Elastase, ELANE (gene 1991) (UniProt P08246); assay: NVS_ENZ_hElastase: NovaScreen (NVS) Enzymatic Assay for human Elastase (AID 2283153)
In short: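 Concentration-response to 50 uM max, run singly for chemicals passing a threshold (e.g., 30% inhibition) in a duplicate 25 uM single-point screen. Neutrophil-derived human elastase, absorbance read-out of enzyme activity at 1.5 h; DMSO baseline.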

[17] = biological target: human Caspase 5 (CASP5), CASP5 (gene 838) (UniProt P51878); assay: NVS_ENZ_hCASP5: NovaScreen (NVS) Enzymatic Assay for human Caspase 5 (CASP5) (AID 2283137)
In short: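 Loss of fluorescent signal versus DMSO scored for E. coli-derived human CASP5 cleaving a fluorescent substrate, 2 h post-dosing; compounds first tested at 25 uM in duplicate, hits rerun in concentration series with 50 uM top concentration.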

[18] = biological target: Glycogen synthase kinase-3 beta (Homo sapiens) (UniProt P49841); assay: NVS_ENZ_hGSK3b: NovaScreen (NVS) Enzymatic Assay for human Glycogen Synthase Kinase-3 beta (GSK3b) (AID 2283165)
In short: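 Recombinant enzyme with specific fluorescent substrate, 1 h, product separated by electrophoretic mobility shift. Primary duplicate screen at 25 uM; actives (e.g. 30% inhibition) followed in singleton concentration-response to 50 uM. Signal loss fitted versus DMSO.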

Chain of human Dual Specificity Protein Phosphatase 3 (DUSP3), DUSP3 (gene 1845) (P51452 whole entry, looked up): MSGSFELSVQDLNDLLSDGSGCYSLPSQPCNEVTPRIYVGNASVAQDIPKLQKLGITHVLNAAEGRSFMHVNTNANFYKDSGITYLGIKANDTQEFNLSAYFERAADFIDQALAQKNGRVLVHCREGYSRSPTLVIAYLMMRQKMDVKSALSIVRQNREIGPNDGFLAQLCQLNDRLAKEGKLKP
Chain of human Ephrin type-A Receptor 1 (EphA1), EPHA1 (gene 2041) (P21709 whole entry, looked up): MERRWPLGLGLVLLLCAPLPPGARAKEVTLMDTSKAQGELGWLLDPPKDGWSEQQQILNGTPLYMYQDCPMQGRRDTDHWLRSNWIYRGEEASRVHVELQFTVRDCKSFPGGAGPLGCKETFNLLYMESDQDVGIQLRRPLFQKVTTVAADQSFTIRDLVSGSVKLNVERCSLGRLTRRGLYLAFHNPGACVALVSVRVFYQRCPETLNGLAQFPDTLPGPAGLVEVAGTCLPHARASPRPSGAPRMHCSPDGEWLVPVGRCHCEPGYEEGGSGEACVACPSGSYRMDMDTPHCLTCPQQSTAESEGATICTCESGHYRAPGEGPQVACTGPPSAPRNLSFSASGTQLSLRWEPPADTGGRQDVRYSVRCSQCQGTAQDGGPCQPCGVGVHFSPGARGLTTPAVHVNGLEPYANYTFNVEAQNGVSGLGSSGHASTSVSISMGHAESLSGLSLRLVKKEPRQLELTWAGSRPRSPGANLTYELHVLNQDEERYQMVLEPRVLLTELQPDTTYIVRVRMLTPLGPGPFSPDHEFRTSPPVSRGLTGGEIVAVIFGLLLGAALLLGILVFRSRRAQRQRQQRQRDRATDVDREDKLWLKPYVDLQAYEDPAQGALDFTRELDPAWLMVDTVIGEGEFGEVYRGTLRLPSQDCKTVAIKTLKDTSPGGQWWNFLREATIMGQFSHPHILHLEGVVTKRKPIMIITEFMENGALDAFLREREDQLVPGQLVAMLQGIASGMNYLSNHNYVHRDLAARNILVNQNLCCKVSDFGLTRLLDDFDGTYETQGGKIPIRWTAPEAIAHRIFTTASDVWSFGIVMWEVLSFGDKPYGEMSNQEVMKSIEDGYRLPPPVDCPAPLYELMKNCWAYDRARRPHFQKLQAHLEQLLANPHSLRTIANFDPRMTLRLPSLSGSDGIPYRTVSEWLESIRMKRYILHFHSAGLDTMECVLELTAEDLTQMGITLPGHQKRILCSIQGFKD
Chain of human Caspase 5 (CASP5), CASP5 (gene 838) (P51878 whole entry, looked up): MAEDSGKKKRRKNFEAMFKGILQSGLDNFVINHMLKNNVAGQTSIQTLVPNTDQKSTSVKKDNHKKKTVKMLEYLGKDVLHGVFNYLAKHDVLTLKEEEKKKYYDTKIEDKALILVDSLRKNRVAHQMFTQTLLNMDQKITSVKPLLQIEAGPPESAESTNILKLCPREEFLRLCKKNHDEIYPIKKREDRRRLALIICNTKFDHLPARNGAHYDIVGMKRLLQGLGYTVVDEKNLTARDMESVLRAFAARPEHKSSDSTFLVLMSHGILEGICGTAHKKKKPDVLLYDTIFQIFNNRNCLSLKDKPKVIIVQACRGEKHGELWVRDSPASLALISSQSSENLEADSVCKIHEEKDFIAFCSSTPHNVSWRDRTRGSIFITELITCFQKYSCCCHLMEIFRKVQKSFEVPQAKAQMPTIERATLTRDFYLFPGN
Chain of human Beta-secretase (BACE), BACE1 (gene 23621) (P56817 whole entry, looked up): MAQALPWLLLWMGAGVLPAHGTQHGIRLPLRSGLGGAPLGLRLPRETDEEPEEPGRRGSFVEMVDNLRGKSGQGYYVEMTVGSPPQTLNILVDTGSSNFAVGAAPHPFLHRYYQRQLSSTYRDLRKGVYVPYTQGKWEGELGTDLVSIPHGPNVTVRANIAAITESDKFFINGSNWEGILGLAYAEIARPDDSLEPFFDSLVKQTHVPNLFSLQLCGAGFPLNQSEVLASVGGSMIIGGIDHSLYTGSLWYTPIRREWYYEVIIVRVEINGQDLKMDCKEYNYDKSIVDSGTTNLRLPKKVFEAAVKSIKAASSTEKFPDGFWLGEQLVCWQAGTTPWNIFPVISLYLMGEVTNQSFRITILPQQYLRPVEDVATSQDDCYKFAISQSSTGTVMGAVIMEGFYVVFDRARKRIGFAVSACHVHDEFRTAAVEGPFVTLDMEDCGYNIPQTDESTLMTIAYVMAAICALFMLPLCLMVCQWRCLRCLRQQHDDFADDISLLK
Chain of rat CYP3A2, Cyp3a2 (gene 266682) (P05183 whole entry, looked up): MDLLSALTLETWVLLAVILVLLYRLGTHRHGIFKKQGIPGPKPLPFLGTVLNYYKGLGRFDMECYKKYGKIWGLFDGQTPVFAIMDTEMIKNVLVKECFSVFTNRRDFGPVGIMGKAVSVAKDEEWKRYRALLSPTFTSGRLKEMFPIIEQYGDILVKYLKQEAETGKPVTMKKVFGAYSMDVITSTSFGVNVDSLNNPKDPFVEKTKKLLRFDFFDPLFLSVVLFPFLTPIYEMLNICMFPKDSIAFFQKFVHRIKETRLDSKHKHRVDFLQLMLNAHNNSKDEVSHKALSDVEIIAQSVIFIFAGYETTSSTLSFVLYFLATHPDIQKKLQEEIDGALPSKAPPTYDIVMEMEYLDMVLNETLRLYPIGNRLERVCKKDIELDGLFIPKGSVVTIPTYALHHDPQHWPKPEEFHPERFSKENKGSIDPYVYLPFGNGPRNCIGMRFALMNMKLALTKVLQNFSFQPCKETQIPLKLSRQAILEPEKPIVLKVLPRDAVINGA
Chain of human AKT serine/threonine Kinase 1 (AKT1), AKT1 (gene 207) (P31749 whole entry, looked up): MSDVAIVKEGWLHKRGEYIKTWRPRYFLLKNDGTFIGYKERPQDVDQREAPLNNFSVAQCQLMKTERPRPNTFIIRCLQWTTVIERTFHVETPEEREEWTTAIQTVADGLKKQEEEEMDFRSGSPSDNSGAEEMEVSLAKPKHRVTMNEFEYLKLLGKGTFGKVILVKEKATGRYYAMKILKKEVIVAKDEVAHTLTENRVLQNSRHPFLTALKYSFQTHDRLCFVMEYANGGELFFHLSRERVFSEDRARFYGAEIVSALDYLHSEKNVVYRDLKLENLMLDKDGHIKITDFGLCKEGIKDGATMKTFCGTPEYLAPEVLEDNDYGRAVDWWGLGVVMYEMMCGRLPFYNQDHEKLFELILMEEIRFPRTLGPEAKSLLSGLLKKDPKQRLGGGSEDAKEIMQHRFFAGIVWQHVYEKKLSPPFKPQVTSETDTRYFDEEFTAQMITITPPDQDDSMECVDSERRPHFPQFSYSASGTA
Chain of human Esterase Plasma (ES), BCHE (gene 590) (P06276 whole entry, looked up): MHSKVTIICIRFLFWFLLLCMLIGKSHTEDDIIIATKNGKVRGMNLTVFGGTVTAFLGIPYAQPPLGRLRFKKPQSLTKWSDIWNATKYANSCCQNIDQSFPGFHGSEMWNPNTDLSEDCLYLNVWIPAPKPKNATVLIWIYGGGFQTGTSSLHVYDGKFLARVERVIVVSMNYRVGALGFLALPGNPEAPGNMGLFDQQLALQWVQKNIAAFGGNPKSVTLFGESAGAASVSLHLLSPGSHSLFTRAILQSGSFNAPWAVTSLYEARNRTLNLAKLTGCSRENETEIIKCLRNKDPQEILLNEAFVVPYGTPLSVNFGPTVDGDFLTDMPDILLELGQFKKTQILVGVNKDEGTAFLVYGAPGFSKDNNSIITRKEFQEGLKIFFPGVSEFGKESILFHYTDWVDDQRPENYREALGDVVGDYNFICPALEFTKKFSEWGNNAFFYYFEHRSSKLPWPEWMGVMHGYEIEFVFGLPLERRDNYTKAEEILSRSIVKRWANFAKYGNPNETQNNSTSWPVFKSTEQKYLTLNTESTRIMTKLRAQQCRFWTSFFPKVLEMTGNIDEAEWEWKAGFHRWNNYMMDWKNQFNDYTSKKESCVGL
Chain of human Janus Kinase 2 (Jak2), JAK2 (gene 3717) (O60674 whole entry, looked up): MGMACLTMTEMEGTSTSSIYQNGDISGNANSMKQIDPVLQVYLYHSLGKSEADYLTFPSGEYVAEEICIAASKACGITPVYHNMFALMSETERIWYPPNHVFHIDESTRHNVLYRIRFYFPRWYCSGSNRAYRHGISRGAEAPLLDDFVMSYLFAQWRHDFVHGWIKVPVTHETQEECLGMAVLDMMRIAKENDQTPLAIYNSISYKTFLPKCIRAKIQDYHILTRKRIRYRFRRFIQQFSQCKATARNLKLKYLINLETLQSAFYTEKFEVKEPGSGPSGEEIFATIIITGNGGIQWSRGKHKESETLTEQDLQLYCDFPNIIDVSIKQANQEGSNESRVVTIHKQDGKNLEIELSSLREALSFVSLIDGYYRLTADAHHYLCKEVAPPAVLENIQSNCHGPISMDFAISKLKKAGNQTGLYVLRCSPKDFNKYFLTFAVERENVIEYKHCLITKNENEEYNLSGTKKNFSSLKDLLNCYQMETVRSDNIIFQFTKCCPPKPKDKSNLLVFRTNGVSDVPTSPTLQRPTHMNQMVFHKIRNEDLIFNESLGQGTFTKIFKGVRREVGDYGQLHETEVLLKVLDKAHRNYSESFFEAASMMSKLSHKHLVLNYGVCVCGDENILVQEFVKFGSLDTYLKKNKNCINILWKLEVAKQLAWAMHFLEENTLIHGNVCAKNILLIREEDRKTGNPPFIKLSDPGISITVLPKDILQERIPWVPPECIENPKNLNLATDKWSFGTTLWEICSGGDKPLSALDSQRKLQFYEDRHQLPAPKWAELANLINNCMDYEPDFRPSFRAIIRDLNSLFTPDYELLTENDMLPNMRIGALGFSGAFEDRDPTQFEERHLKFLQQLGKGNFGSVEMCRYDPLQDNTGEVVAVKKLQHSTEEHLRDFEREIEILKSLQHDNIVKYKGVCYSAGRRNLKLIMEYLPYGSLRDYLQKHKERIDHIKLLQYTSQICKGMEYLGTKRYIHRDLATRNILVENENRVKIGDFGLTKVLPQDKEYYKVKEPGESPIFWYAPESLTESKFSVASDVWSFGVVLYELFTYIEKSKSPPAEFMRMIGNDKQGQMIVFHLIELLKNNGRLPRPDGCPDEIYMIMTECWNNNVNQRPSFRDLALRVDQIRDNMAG

Structure (SMILES): CC1(C)CC(=O)CC(C)(C)N1
- outcome [1]: inactive

Structure (SMILES): CC(=O)CCC=C(C)CCC=C(C)C
- outcome [2]: inactive

Structure (SMILES): O=C1OC2(c3ccc(O)cc3Oc3cc(O)ccc32)c2ccccc21
- AC50 [2]: 7.41 µM (active)
- AC50 [3]: 23.6 µM (active)
- outcome [4]: inactive

Structure (SMILES): CCCCOCCOCCO
- outcome (Caspase-3 (Homo sapiens)): inactive

Structure (SMILES): C=C(C)C(=O)OCCC[Si](OC)(OC)OC
- AC50 [1]: 25 µM (active)

Structure (SMILES): CCOC(=O)C=Cc1ccccc1
- outcome [1]: inactive

Structure (SMILES): CC1=CC(C)C(C=O)C(C)C1 (stereo not given) (tested in a mixture with another compound)
- outcome [2]: inactive

Structure (SMILES): N#CCCNCCC#N
- AC50 [1]: 21.8 µM (active)

Structure (SMILES): CC/C(=C(\c1ccccc1)c1ccc(OCCN(C)C)cc1)c1ccccc1
- AC50 [5]: 33.4 µM (active)
- outcome [5]: inactive
- outcome [2]: inactive
- outcome [6]: inactive
- outcome (CDK2 (gene 1017)): inactive
- outcome [7]: inactive
- outcome [8]: inactive
- outcome [3]: inactive
- outcome [1]: inactive
- AC50 [9]: 22.9 µM (active)
- outcome [10]: inactive
- AC50 [11]: 11.1 µM (active)
- outcome [12]: inactive

Structure (SMILES): C#C[C@]1(O)CC[C@H]2[C@@H]3CCc4cc(O)ccc4[C@H]3CC[C@@]21C
- AC50 [13]: 1.2 µM (active) and 2.59 µM (active) and 1.12 µM (active)
- outcome [5]: inactive

Structure (SMILES): CC(CO)(CO)[N+](=O)[O-]
- outcome [1]: inactive

Structure (SMILES): CCCCCCCC1CCCC1=O (stereo not given)
- outcome [1]: inactive

Structure (SMILES): Cc1cc(N)n(-c2ccccc2)n1
- outcome [1]: inactive

Structure (SMILES): C[C@]12CC[C@@H]3c4ccc(O)cc4CC[C@H]3[C@@H]1CC[C@@H]2O
- AC50 [13]: 1.48 µM (active)
- outcome [6]: inactive
- outcome [14]: inactive

Structure (SMILES): CC(=O)C1C(=O)C=C(C)OC1=O (stereo not given)
- AC50 [1]: 39.1 µM (active)

Structure (SMILES): CCOC(=O)C(=O)OCC
- outcome [1]: inactive

Structure (SMILES): NC(=O)NC(N)=O
- AC50 [3]: 25 µM (active)
- outcome [1]: inactive

Structure (SMILES): O=C(c1ccc(OCCN2CCCCC2)cc1)c1c(-c2ccc(O)cc2)sc2cc(O)ccc12
- outcome [5]: inactive
- AC50 [2]: 15.3 µM (active)
- outcome [15]: inactive
- outcome [7]: inactive
- AC50 [3]: 12.6 µM (active)
- AC50 [16]: 21 µM (active)
- outcome [4]: inactive
- outcome [1]: inactive
- AC50 [9]: 35.6 µM (active)
- AC50 [11]: 25 µM (active)

Structure (SMILES): CC(C)OB(OC(C)C)OC(C)C
- outcome [1]: inactive

Structure (SMILES): c1ccc(Sc2ccccc2)cc1
- outcome [1]: inactive

Structure (SMILES): CCC(CC)CO
- outcome [1]: inactive

Structure (SMILES): Nc1ccc(N)c([N+](=O)[O-])c1
- AC50 [17]: 8.68 µM (active) and 13.7 µM (active)
- outcome [1]: inactive

Structure (SMILES): N#CCCCC(C#N)CCC#N (stereo not given)
- outcome [1]: inactive

Structure (SMILES): C=C(C)C(N)=O
- outcome [5]: inactive
- outcome [18]: inactive

Structure (SMILES): NC(=O)c1c(Cl)cccc1Cl
- outcome [1]: inactive

Structure (SMILES): O=[N+]([O-])c1cc(N(CCO)CCO)ccc1NCCO
- AC50 [17]: 8.66 µM (active)

Structure (SMILES): CCCCCCCCOC(C)=O
- AC50 [3]: 25 µM (active)

Structure (SMILES): Cc1ccc(C(C)(C)O)cc1
- AC50 [1]: 44.3 µM (active)

Structure (SMILES): C1COCO1
- outcome [1]: inactive

Structure (SMILES): CC/C=C\C#N
- AC50 [3]: 40.4 µM (active)
- outcome [4]: inactive
